Data as given in PubChem BioAssay AID1851 (National Center for Advancing Translational Sciences (NCATS), 2009).
The campaign covered roughly 16,000 compounds. About 5,100 (32%) were called active. Inconclusive results (about 25%) are left out. This is one part of the list. Values without a mark were called inactive. Calls come from the whole dose curve; as a rule, active = well fitted curve in the direction sought with a large enough effect; inconclusive = small, poorly fitted or top-dose-only effect, or effect the other way; inactive = no such curve, though single readings can be large or run the other way.

What follows are molecules tested against Cytochrome P450 3A4 (Homo sapiens) (UniProt P08684) (assay: Cytochrome panel assay with activity outcomes). Details: recombinant CYP, pro-luciferin dealkylation, luminescence, p450-cyp3a4; series mostly up to 57.1 µM; activity, negative = inhibition: at the top concentration.
Sequence of Cytochrome P450 3A4 (Homo sapiens) (P08684 whole entry, looked up): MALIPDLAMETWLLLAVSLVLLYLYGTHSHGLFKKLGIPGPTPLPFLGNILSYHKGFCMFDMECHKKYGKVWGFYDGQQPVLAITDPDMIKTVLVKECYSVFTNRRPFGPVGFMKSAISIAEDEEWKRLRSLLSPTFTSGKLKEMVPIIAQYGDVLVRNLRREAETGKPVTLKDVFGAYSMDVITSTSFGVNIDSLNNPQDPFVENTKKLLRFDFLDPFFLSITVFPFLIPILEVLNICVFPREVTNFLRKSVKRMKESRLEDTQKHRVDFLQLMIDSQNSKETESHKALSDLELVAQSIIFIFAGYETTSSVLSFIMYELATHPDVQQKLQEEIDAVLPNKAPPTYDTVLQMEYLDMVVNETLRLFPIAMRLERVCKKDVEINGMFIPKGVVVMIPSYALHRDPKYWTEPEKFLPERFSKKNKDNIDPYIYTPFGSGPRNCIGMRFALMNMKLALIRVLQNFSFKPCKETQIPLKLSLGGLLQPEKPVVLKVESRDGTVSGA
% is set by controls: 0 for no effect and ±100 for the full control effect.

| Structure (SMILES) | activity, negative = inhibition | AC50 |
| --- | --- | --- |
| COc1ccc(C(=O)NC2(C(F)(F)F)C(=O)Nc3c2c(=O)[nH]c(=O)n3CCc2ccc(OC)c(OC)c2)cc1 (configuration not stated) | -10.4% |  |
| CC1=NN(c2ccccc2)C(=O)[C@@H]1N=Nc1ccc(S(N)(=O)=O)cc1 | -5.5% [at 11.4 µM] |  |
| COc1ccc2nc(N)sc2c1 | -20.7% |  |
| CCOc1cc(NC(=S)NCC2CCCO2)c(OCC)cc1NC(=O)c1cccc(C)c1 (configuration not stated) |  | 12.6 µM (active) |
| CCc1nn(C)c(-c2n[nH]c(=S)n2N)c1Cl | -11.5% |  |
| O=C1c2cccc3cccc(c23)C(=O)N1CC1CCN(CC(O)COc2ccc3ccccc3c2)CC1 (configuration not stated) |  | 7.94 µM (active) |
| CC(C)(CC(=O)Nc1ccccc1)C(=O)O | -5.79% [at 11.4 µM] |  |
| O=C(C[N+]1(c2ccccc2)CCOCC1)c1ccccc1 | -14.4% [at 11.4 µM] |  |
| CCC(=O)NC(=S)Nc1ccc(S(=O)(=O)NC(C)=O)cc1 | 18.1% [at 2.29 µM] |  |
| CCN(CC(=O)NCc1cccs1)S(=O)(=O)c1ccc(C(C)C)cc1 |  | 7.08 µM (active) |
| O=c1c(-c2ccccc2)c(O)c2cccc3c2n1CCC3 | -13.8% |  |
| CN(C)c1cc[n+](CC(=O)Nc2cc(C(F)(F)F)ccc2Cl)cc1 | -17.4% |  |
| N#Cc1c(NC(=O)CCN2C(=O)c3ccccc3C2=O)oc(-c2ccccc2)c1-c1ccccc1 |  | 3.98 µM (active) |
| CC1=N[C@@](C)(COC(=O)[C@]2(C)N[C@](C)(CO)CO2)COC1=O | -22.8% [at 11.4 µM] |  |
| COc1ccc2[nH]cc(CCNc3ncnc4ccc(-c5ccc6c(c5)OCO6)cc34)c2c1 |  | 2 µM (active) |
| CC(=O)c1cccc(NS(=O)(=O)c2ccc(N/C=C\C(=O)c3ccc(F)cc3)cc2)c1 |  | 0.708 µM (active) |
| CC(=O)N[C@H](c1ccccc1)[C@@]1(C)C[C@@H]1[C@@H](C)C(=O)Nc1ccc2ccccc2c1 |  | 7.94 µM (active) |
| Oc1c(Br)cc(Br)cc1CN(Cc1cc(Br)cc(Br)c1O)C1CCCCC1 | -22.2% [at 11.4 µM] |  |
| Cc1cc(Cl)ccc1OCC(=O)N/N=C1\CCCc2ccccc21 |  | 12.6 µM (active) |
| CN1CCN(c2nc3c(c(=O)n(C)c(=O)n3C)n2C)CC1 | 0.305% [at 11.4 µM] |  |
| O=C(OCCNC(=O)c1ccc2ccccc2n1)c1ccc(F)cc1 |  | 14.1 µM (active) |
| O=C(/C=C/c1ccc2ccccc2c1)c1ccoc1 | -18.6% |  |
| Clc1ccc(-c2nnc(-c3ccco3)o2)cc1 | 1.16% [at 11.4 µM] |  |
| O=C(/C=C\c1ccccc1)c1ccccc1O | -15.8% [at 11.4 µM] |  |
| COc1cccc(-c2cc(NCc3ccccc3)ncn2)c1 |  | 25.1 µM (active) |
| Cc1cccc2nc(C(F)(F)F)nc(=O)n12 | 0.743% [at 2.29 µM] |  |
| COc1ccccc1-c1cncnc1NCc1ccccc1 |  | 0.251 µM (active) |
